Shown are actives, neighbours in structure and some others; about 3.4% of the full set was active somewhere.
Gli-Sufu antag: blocks Gli-Sufu signaling in a luciferase reporter; Sufu-KO-LIGHT fibroblasts, Gli luciferase reporter luminescence; inhibition, % at 5 µM; 0.74% of 340,000 active; AID 588413;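 active = inhibition above about 55%, limit read from the data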
SMARCA2 act: activators of SMARCA2 function. MG213 cells, MMTV-luciferase reporter, dexamethasone, overnight. activation, % at 9.1 µM. 1% of 370,000 active. AID 652017; in the data active = activation above about 7.8%
GalR3 antagonist: human GalR3 antagonism. 0.44% of 360,000 active. inhibition, % at 3 µM. HEK293 GalR3-CNG cAMP membrane potential fluorescence; galR3 body fused to GalR1 C-terminus. O60755. AID 651719;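 active = inhibition above the screen-wide average plus 3 SD, cut at about 13% in these data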;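 also: forskolin and galanin both at EC90 stimulate the cells; cAMP rise reported by CNG channel membrane potential dye signal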
FXN GAA850 act: increases GAA850 frataxin promoter reporter activity; HEK293 lucGAA850 FXN promoter luciferase reporter, 24 h; percent of 10 µM SAHA response; activation, % at 6 µM; 0.56% of 360,000 active; AID 540364;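 active = activation above the average of all compounds screened plus 3 SD, cutoff fixed separately per campaign, cut at about 7.5% in these data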
H9c2 protect: modulators protecting cardiomyocytes from myocardial damage | 0.63% of 360,000 active | H9c2 cardiomyocytes, H2O2 injury protection, ATPLite, 2 h | protection from H2O2 cell death, % at 20 µM;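 active = compounds giving at least 50% protection of heart cells from peroxide-induced death in the single-dose screen, raw or plate-pattern-corrected value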
COUP-TFII inh: NR2F2 (human) inhibition, primary screen; P24468; 0.7% of 370,000 active; HEK293T NGFI-A luciferase reporter, luminescence; inhibition, % at 8.6 µM;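 active = inhibition above a per-plate cutoff, mean inhibition of test wells between control levels plus 3 SD, cut at about 38% in these data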;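 also: cells cotransfected with COUP-TFII expression vector driving the NGFI-A reporter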
Target sequence (P24468 whole entry, looked up): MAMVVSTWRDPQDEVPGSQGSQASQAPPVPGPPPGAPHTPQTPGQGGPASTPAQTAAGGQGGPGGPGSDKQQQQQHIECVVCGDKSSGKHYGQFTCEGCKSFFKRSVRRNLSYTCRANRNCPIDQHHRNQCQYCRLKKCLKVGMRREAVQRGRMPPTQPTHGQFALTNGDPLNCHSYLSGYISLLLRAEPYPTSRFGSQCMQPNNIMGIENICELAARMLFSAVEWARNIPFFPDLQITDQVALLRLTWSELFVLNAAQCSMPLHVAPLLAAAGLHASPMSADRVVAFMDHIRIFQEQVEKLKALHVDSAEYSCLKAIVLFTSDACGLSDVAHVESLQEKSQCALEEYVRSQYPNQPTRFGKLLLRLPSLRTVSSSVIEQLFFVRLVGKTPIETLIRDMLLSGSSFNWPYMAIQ
SMARCA2 act conf: confirmation of SMARCA2 (BRM) function activators; AID 652260; activation, % at 9.1 µM; MG213 cells, MMTV-luciferase with dexamethasone, luminescence, overnight; MG213 cells expressing E1A, Rb sequestered; DMSO wells 0%, reference activator 100%; 30% of 3,500 active; shares compounds with SMARCA2 act;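 active = activation above its plate's cutoff, the mean activation of tested wells plus 3 SD, cut at about 7.9% in these data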
VP16 Luc act: counter-screen for SMARCA2 activators: GAL4-VP16 luciferase reporter activation. AID 686939. shares compounds with SMARCA2 act. 41% of 3,500 active. activation, % at 9.1 µM. HEK293 GAL4-VP16 pG5luc reporter, luciferase luminescence; scaled: DMSO wells 0%, SAHA wells 100%;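 active = activation above the solvent-only control well mean plus 3 SD, averaged across control plates, cut at about 5.2% in these data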
Large screens that a line does not name were inactive (follow-up assays come after a bar, where shown).

Cc1ccccc1Cn1cc(NS(=O)(=O)c2cn(C)nc2C)cn1	SMARCA2 act 8.8 | SMARCA2 act conf inactive | VP16 Luc act inactive
Cc1ccc(-c2cc(C(=O)NCc3cnn(C)c3)c3cc(Br)ccc3n2)cc1	SMARCA2 act 12 | SMARCA2 act conf inactive | VP16 Luc act 6.6
C=CCn1c(=O)c(C(=O)Nc2ccccc2S(N)(=O)=O)c(O)c2ccccc21	SMARCA2 act 11 | SMARCA2 act conf 16 | VP16 Luc act inactive
O=C(N/N=C/C(Cl)=C/c1ccccc1)c1ccccn1	none
CCOC(=O)[C@]12CCC=C1N(Cc1ccco1)C(=O)[C@H](CC(=O)NCCCCc1ccccc1)C2	none (no result: Gli-Sufu antag, FXN GAA850 act, H9c2 protect)
CC(=O)N/C(N)=N/c1nc2cc(C)ccc2o1	SMARCA2 act 8.9 | SMARCA2 act conf inactive | VP16 Luc act 9.6
COc1ccc(NC(=O)c2ccc(Oc3ncccn3)cc2)cc1	SMARCA2 act 9.4 | SMARCA2 act conf inactive | VP16 Luc act inactive
Cc1ccc(-c2ccc(CCC(=O)O)n2NC(N)=S)cc1	SMARCA2 act 8.4 | SMARCA2 act conf inactive | VP16 Luc act inactive
COc1ccc(C(=O)Nc2cccc3cccnc23)cc1OC	none
CCOC(=O)C(N=Nc1nn[nH]n1)C(C)=O (centres undefined)	none (no result: Gli-Sufu antag)
Cc1cc(Cl)ccc1OCC(=O)N/N=C/c1ccc[nH]1	none (no result: Gli-Sufu antag, SMARCA2 act, GalR3 antagonist, FXN GAA850 act, H9c2 protect)
CCCCN(C)CCn1c(=S)[nH]c2ccc(N3CCOCC3)cc2c1=O	SMARCA2 act 9.7 | SMARCA2 act conf inactive | VP16 Luc act inactive
CC1=C(C(N)=O)C(c2ccccn2)n2nc(SCc3ccccc3Cl)nc2N1 (centres undefined)	none
Cc1ccc(C2=NNC3(CCOC(C)(C)C3)S2)cc1 (centres undefined)	SMARCA2 act 11 | SMARCA2 act conf 9.9 | VP16 Luc act inactive
CC1(C(=O)NCC2CC2)CCN1C(=O)C1(c2ccccc2)CC1 (centres undefined)	none (no result: Gli-Sufu antag)
Cc1nc(N)sc1-c1csc(Nc2ncccn2)n1	SMARCA2 act 56.2 | SMARCA2 act conf 106.4 | VP16 Luc act 12.8
c1ccc(-c2nnc(SCc3nc4ccccc4[nH]3)n2Cc2ccco2)cc1	none
O=C1CNC(=S)N1c1nc2ccccc2s1	SMARCA2 act 28.1 | SMARCA2 act conf 10.3 | VP16 Luc act inactive
C=CCN(Cc1ccc2c(c1)OCO2)C(C#Cc1ccccc1)c1ccccc1C(F)(F)F (centres undefined)	none (no result: Gli-Sufu antag, GalR3 antagonist, FXN GAA850 act, H9c2 protect)
N/C(=N\OC(=O)c1ccc(Cl)cc1Cl)c1ccncc1	SMARCA2 act 11.6 | SMARCA2 act conf 10.6 | VP16 Luc act 20.3
O=C(/C=C/c1ccc(Br)cc1)c1ccc(NC2=NCCCS2)cc1	SMARCA2 act 25 | SMARCA2 act conf 12 | VP16 Luc act inactive
Cc1cc(C(=O)O/N=C(\N)c2ccncc2)ccc1[N+](=O)[O-]	SMARCA2 act 14.1 | SMARCA2 act conf inactive | VP16 Luc act 5.2
O=C1c2ccccc2NC(c2cccc([N+](=O)[O-])c2)N1O (centres undefined)	none
O=C(CSc1oc(-c2ccc(F)cc2)nc1S(=O)(=O)c1ccccc1)NCC1CCCO1 (centres undefined)	SMARCA2 act 8.2 | SMARCA2 act conf inactive | VP16 Luc act inactive
COCC(=O)N1CCC(Oc2cccc(C(=O)NCc3ccccn3)c2)CC1	none
C[C@H](NC(=O)c1cccc([N+](=O)[O-])c1)C(=O)OCC(=O)c1ccccc1Br	none
Cc1ccc2nc(SCC(=O)Nc3ccc(F)cc3)nc(=O)n2c1	none
COc1ccc(CNC(=O)C(=O)c2cn(CC(=O)N3CCOCC3)c3ccccc23)cc1	none
Cc1ccccc1N/C(SCc1cccc(Br)c1)=C(/C#N)C(N)=O	SMARCA2 act 9.7 | SMARCA2 act conf inactive | VP16 Luc act inactive
CCn1c2ccccc2c2cc(C=Nn3c(-c4ccccn4)n[nH]c3=S)ccc21	none (no result: Gli-Sufu antag, GalR3 antagonist, FXN GAA850 act, H9c2 protect)
O=C(N/N=C/C=C\c1ccccc1)c1cnccn1	none
CN(Cc1ccccc1)C(=O)c1cc(-c2ccc(Br)cc2)on1	SMARCA2 act 8.1 | SMARCA2 act conf inactive | VP16 Luc act 5.3
Cc1ccc(/C=N/NC(=O)c2c(C)nc3ccc(Br)cn23)cc1	none
COc1cc(OC)c2c(c1)O/C(=C\c1ccccc1)C2=O	SMARCA2 act 11 | SMARCA2 act conf inactive | VP16 Luc act 9.4
CCC(=O)N1CCC1(C)C(=O)Nc1cccc(OC)c1OC (centres undefined)	none (no result: Gli-Sufu antag)
N#Cc1ccc(OCC(=O)OCC(=O)NC2CC2)cc1	none
CCc1noc2cc(-c3ccccc3)n(C)c(=O)c12	SMARCA2 act 9.7 (no result: Gli-Sufu antag, FXN GAA850 act, H9c2 protect) | SMARCA2 act conf 14.3 | VP16 Luc act 6.8
Cc1nn(-c2ccccc2)c2[nH]c(=O)c(CNCc3ccc4c(c3)OCO4)cc12	none
CC1=C(C(=O)N(C(C)C)C(C)C)CC(CC(=O)NCCN2CCOCC2)C(=O)N1CCC1=CCCCC1 (centres undefined)	none (no result: Gli-Sufu antag, FXN GAA850 act)
O=C(NCCN1CCC(n2c(=O)[nH]c3ccccc32)CC1)c1ccc(F)c(C(F)(F)F)c1	none (no result: Gli-Sufu antag, FXN GAA850 act, H9c2 protect)
CC(=O)Nc1ccc(NC(=O)c2ccc(-c3c(C)noc3C)c3ccoc23)cc1	SMARCA2 act 8.6 (no result: Gli-Sufu antag) | SMARCA2 act conf inactive | VP16 Luc act 10
CC(=O)c1c(C)nc(-c2ccc(Cl)cc2)nc1N	SMARCA2 act 10 | SMARCA2 act conf inactive | VP16 Luc act 11
CCOc1ccc(CCN2C(=O)C(=O)N([C@@H](CC(C)C)CN3CCC[C@H]3CN3C(=O)C(=O)NC[C@@H]3CC(C)C)C[C@@H]2Cc2ccc(O)cc2)cc1	none (no result: Gli-Sufu antag, FXN GAA850 act, H9c2 protect)
Cc1ccccc1NC(=S)N(Cc1ccco1)C(C)c1cccs1 (centres undefined)	SMARCA2 act 11 | SMARCA2 act conf inactive | VP16 Luc act inactive
Cc1nc2ccc(S(=O)(=O)NCC(=O)NCc3ccc(Cl)cc3)cc2s1	none
O=C(/C=C/c1cccc([N+](=O)[O-])c1)c1ccc([N+](=O)[O-])o1	none
O=c1oc2cc(Cl)ccc2n1CSc1nc2ccccc2s1	SMARCA2 act 8.8 | SMARCA2 act conf inactive | VP16 Luc act 11
CCc1nc2c(OCCOc3ccc(F)cc3)cccn2c1N(C)C(=O)c1ccco1	none (no result: Gli-Sufu antag)
Cc1nc2ccc(Br)cn2c(=O)c1Cl	none
COc1ccc(-c2cc(C)no2)cc1S(=O)(=O)Nc1ccc(NC(C)=O)cc1	SMARCA2 act 8.7 | SMARCA2 act conf inactive | VP16 Luc act inactive
Cn1cnc2c(SCc3ccccc3)ncnc21	SMARCA2 act 9.7 | SMARCA2 act conf inactive | VP16 Luc act inactive
CCCCOC(=O)C1C2CCC(O2)C1C(=O)OCC (centres undefined)	none

High-throughput results (PubChem BioAssay)
